# Test results from PubChem BioAssay (NCI).
# The panel holds about 79,000 compounds, 15% with a hit somewhere; the sample as a whole holds those more often. A number with no mark means an inactive call. Calls of active or inactive are those of the source. No stated cut-off is given here; in the data, active means growth inhibition above about 70%; inactive means the rest.
# Columns and labels:
# [1] = NCI Yeast Anticancer Drug Screen. Data for the rad50 strain (AID 155);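 further: 0% = growth of vehicle-only cultures of the same strain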; conditions: S. cerevisiae rad50 strain growth inhibition; at 50.0 µM; hits give high values
# Summary of the method: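 Compounds were tested on a yeast strain with an engineered DNA damage repair alteration; the reported value is growth inhibition normalised to vehicle treatment.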
# [2] = NCI Yeast Anticancer Drug Screen. Data for the mec2-1 strain (AID 157); conditions: S. cerevisiae mec2-1 strain, at 50.0 µM, hits give high values
# Summary of the method: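 Each compound was tested on mec2-1 yeast, a strain altered in DNA damage repair or cell cycle control. Growth inhibition is reported relative to vehicle.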
# [3] = NCI Yeast Anticancer Drug Screen. Data for the sgs1 mgt1 strain (AID 161);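 further: 0% = growth of cultures given vehicle only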; conditions: S. cerevisiae sgs1 mgt1 strain, at 50.0 µM, hits give high values
# Summary of the method: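 Read-out: growth inhibition vs vehicle controls. Cells: mutant yeast strain deficient in DNA damage repair.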
# [4] = NCI Yeast Anticancer Drug Screen. Data for the cln2 rad14 strain (AID 165);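 further: 0% = growth equal to vehicle treated cultures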; conditions: S. cerevisiae cln2 rad14 strain, at 50.0 µM, hits give high values
# Summary of the method: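 Test compounds were added to cln2 rad14 yeast cultures; inhibition of growth was then determined by comparison with vehicle treatment.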
# [5] = NCI Yeast Anticancer Drug Screen. Data for the bub3 strain (AID 167); conditions: S. cerevisiae bub3 mutant strain, at 50.0 µM, hits give high values
# Summary of the method: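 Growth of a checkpoint-deficient yeast mutant is measured after compound exposure. Values represent inhibition relative to vehicle.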
# [6] = NCI Yeast Anticancer Drug Screen. Data for the mlh1 rad18 strain (AID 175); conditions: S. cerevisiae mlh1 rad18 strain growth inhibition; at 50.0 µM; hits give high values
# Summary of the method: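 Inhibition values reflect reduced growth of mutant yeast versus vehicle-treated controls following compound exposure; the mutations affect DNA damage repair.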
SMILES,growth inhibition [1],growth inhibition [2],growth inhibition [3],growth inhibition [4],growth inhibition [5],growth inhibition [6]
COc1ccc(/C=C\c2cc(OC)c(OC)c(OC)c2)cc1OCC(=O)O,-5.95%,-1.75%,13%,8.65%,-10.4%,-52.5%
Cc1cc(C)c2c(ccc3ccccc32)n1,-43.9%,-21.4%,-23.4%,-5.75%,-19.9%,-33.5%
CC12CCC(NC(=O)C3CCCN3C(=O)OCc3ccccc3)CC1CCC1C2CCC2(C)C(NC(=O)C3CCCN3C(=O)OCc3ccccc3)CCC12 (stereo unspecified),-4.3%,4.15%,-19.4%,-46%,-5.35%,-3.2%
CCCCSc1n[nH]c(=O)nc1N,-5.5%,-7.95%,-3.1%,-11.3%,-11.6%,3.9%
O=C(c1ccccc1)c1cc(Cl)ccc1N1C(=O)C=CC1=O,99.2% (active),99.7% (active),99.7% (active),99.2% (active),99% (active),99.5% (active)
CCCCCCC(c1c(O)cc(C)[nH]c1=O)c1c(O)cc(C)[nH]c1=O,-6.55%,-8.5%,9.55%,-8.4%,-12.8%,-11.9%
Nc1nc2c(C(=O)c3cccs3)nnn2c2cccc(Cl)c12,-21.1%,-21.1%,-21.9%,-12.2%,-14.8%,-2.25%
COc1ccc2nccc(N)c2c1,31.9%,-7.95%,15.1%,11.5%,-8.05%,20.9%
Cc1c(C)c(O)c(SC(CC(=O)O)C(=O)O)c(C)c1O (stereo unspecified),14.8%,37.8%,41.1%,1.65%,21.7%,44.1%
COc1ccc(C(=O)C[n+]2cc(Br)cc3ccccc32)cc1,-3.1%,11.8%,1.5%,22.9%,-3.05%,54.5%
Cc1ccc(NS(=O)(=O)c2ccc(F)cc2)c(C)c1,15.4%,19.1%,-2%,-14.2%,-0.2%,-9.15%
COc1ccc(C2COc3c(ccc(OC)c3OC)C2=O)cc1OC (stereo unspecified),-20.7%,-1%,-1.2%,-6.5%,-0.5%,-18.5%
O=[N+]([O-])c1ccc(COP(=O)(O)OCc2ccc([N+](=O)[O-])cc2)cc1,-1.5%,10.9%,13.1%,-9.55%,11.2%,15.4%
O=S1(=O)NC(=NC2CCCC2)c2ccccc21,0.7%,-12.4%,-3.55%,-35.8%,-7.75%,1.15%
CC(NC(=O)N(C)C)NC(=O)N(C)C,-17.9%,-22.3%,-5.15%,-5.85%,-0.9%,-4.95%
Cc1cccc(NC(=O)CCl)c1C,-18.1%,-37.6%,-7.65%,11.8%,-21.9%,-3.7%
COc1ccc(NC(=O)Oc2ccc(OC)cc2)cc1,5.75%,12.2%,0.75%,11.2%,5.5%,-16.1%
[N-]=[N+]=NC1CCOC(n2cnc3c(N)ncnc32)C1O (stereo unspecified),-2.05%,-3.95%,5.55%,-33.5%,-4.6%,1.85%
CCOC(=O)C1C/C(C)=C(/C)SCCCS1 (stereo unspecified),18.8%,3.2%,-5.5%,21.1%,5.05%,-67.2%
COc1cc(=O)n(-c2ccccc2)nc1C#N,2.25%,-0.7%,1.35%,-46.1%,8.85%,-1.2%
CCOc1ccc(OCC)c(NC(=O)OC(C)C)c1,-6.35%,-3.25%,20.3%,-27.5%,47.5%,12.9%

SMILES,growth inhibition [1],growth inhibition [2],growth inhibition [3],growth inhibition [4],growth inhibition [5],growth inhibition [6]
COc1cc(Cl)c(CC(=O)c2c[nH]c3ccccc23)cc1OC,10.6%,-27.1%,-17.8%,-31.7%,-29.2%,20.6%
CCCCCCCC(=O)N1CCCC(C)C1 (stereo unspecified),-7.8%,-25.8%,9.3%,-5.75%,-35.3%,-3.9%
CCOC(=O)/C=C/SCCC(=O)OC,37.3%,21.9%,7.9%,12.4%,15%,40.8%
Cc1ccc(S(=O)(=O)Nn2c(O)c(C#N)c(-c3ccc(Cl)cc3)c(C#N)c2=O)cc1,1.3%,20.3%,11.2%,11.5%,15.5%,32.3%
C[Si](C)(C)O/C=C1\CCCCC1=O,5.65%,8.4%,2.5%,14.8%,2.8%,-23.6%
CCSCC1(c2ccc(OC)cc2)NC(=O)NC1=O (stereo unspecified),-20.5%,2.65%,7.6%,-10.1%,-10.7%,1.05%
Cc1ccc(C)c2c1C(=O)c1ccccc1C2(O)C#Cc1ccccc1 (stereo unspecified),27.6%,1.45%,29.4%,21.1%,31.7%,23.2%
CSc1cc(=O)n(C2OC(CO)C(O)C2O)c(=O)[nH]1 (stereo unspecified),9.05%,-5.35%,17.6%,-14.9%,10.1%,25.7%
COC(=O)C(=O)c1c(-c2cccnc2)[nH]c2ccccc12,7.3%,-7.1%,1.05%,-9.05%,13.2%,4%
CC1(C)CC2=C(Sc3ccccc3N2)C(=O)C1C(=O)C(=O)Nc1cccc([N+](=O)[O-])c1 (stereo unspecified),-22.1%,-22.8%,-11.7%,-35.9%,2%,1.1%
O=C(Nc1cccc(Cl)c1)Nc1ccc(Sc2ccc(Cl)cc2)o1,55.1%,7%,70.6% (active),29.9%,47.6%,69.8%
C=CCOC(=O)COC(=O)C(C)(C)OC(C)=O,-3.35%,10.3%,-1.7%,10.9%,12.6%,-5.9%
O=C(/C(=C\c1ccc(Cl)cc1)c1ccccc1)c1ccccc1,-38%,-29.5%,4.9%,5.95%,-23.4%,-16.1%
CC1=CC(=O)C(C(C)C)=CC1=Nc1ccc(N(C)C)cc1,-24.9%,-26.3%,-12.4%,-33%,42.4%,-12.3%
Cc1c(C)c(O)c2c(c1C)C(C)C(=O)OC2=O (stereo unspecified),1.2%,-37.8%,-13.2%,10%,-19.3%,-0.15%
O=C(/C=C/c1ccc2c(c1)OCO2)CC(=O)/C=C/c1ccc2c(c1)OCO2,3.5%,19.6%,11.3%,7.15%,-4.3%,-15.6%
CCCCCCC(C)OC(=O)CCl (stereo unspecified),-0.55%,-6.4%,2.25%,6.1%,1.25%,0.95%
Cc1cc(O)c(/C=N/c2nc(-c3ccc([N+](=O)[O-])cc3)cs2)c(=O)o1,58.1%,20.9%,40.8%,20.1%,-7.7%,74.1% (active)
O=S(=O)(O)C(c1ccccc1)C(O)c1ccccc1 (stereo unspecified),0.95%,-8.95%,-14.4%,-25.2%,-20.9%,-0.25%
O=[N+]([O-])c1ccccc1SCl,11.7%,5.5%,5.05%,-21.9%,2%,6.7%
